# PvdQ acylase = P. aeruginosa PvdQ acylase inhibition; hit rate 0.063% among 340,000; AID 488965; inhibition, % at 10 µM; purified PvdQ acylase, fluorescence plate reader; in the data active means inhibition above about 30%, passing the limit was not always enough;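 further: 0% = vehicle neutral wells and 100% = reference inhibitor wells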
# ERp5 block = blocks human ERp5 reductase activity on insulin; Q15084; ERp5 insulin aggregation, absorbance 650 nm, 90 min; inhibition, % at 9.99 µM; hit rate 0.05% among 350,000;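 active means mean replicate inhibition above about 25%, with every replicate also reaching it, limit read from the data, passing the limit was not always enough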
# Efflux pump inh = inhibitors of Candida antifungal efflux pumps expressed in yeast | S. cerevisiae Candida pump triplex, Nile Red efflux | hit rate 0.44% among 330,000 | inhibition, % at 10 µM;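 active means plate passing quality check with inhibition over a set limit, or well fluorescence over plate mean plus 4 SD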;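 further: Nile Red retained in pooled yeast measured as flow cytometry median fluorescence; 0% = buffer negative control and 100% = Enniatin B positive control; higher means more Nile Red kept so more efflux inhibition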
# Rtt109 Vps75 = inhibitors of Candida albicans Rtt109/Vps75 histone acetyltransferase | purified Rtt109/Vps75, ThioGlo CoA-SH fluorescence, 4 h | inhibition, % at 34.9 µM | hit rate 0.16% among 330,000;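 active means inhibition of at least 50% in every replicate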
# PDI inh = blocks human protein disulfide isomerase activity; PDI insulin aggregation turbidity, A650, 90 min; inhibition, % at 10 µM; hit rate 0.052% among 350,000;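 active means mean inhibition across replicates of 30% or more, whatever share of single replicates reach that level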
# Target sequence (P07237 whole entry, looked up): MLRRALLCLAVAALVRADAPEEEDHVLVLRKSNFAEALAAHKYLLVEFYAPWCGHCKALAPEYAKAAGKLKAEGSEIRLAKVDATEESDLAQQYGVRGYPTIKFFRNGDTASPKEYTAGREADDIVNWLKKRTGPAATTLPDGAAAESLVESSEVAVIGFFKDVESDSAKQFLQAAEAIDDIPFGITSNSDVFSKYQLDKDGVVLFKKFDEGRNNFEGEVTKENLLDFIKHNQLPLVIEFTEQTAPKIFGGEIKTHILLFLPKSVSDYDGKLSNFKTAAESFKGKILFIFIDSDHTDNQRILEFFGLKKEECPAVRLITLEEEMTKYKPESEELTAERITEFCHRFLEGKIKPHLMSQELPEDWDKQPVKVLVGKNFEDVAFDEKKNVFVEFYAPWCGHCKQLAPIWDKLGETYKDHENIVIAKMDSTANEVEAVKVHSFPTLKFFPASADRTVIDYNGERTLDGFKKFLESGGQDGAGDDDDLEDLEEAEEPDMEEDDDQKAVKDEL
# Cmpd fluor yeast = flagged as fluorescent in efflux inhibitor counter-screen | AID 588517 | fluorescence ratio to DMSO, % at 10 µM | hit rate 4% among 1,700 | S. cerevisiae AD/pABC3, compound fluorescence, flow cytometry | shares compounds with Efflux pump inh;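 active means fluorescence ratio to DMSO above its plate's cutoff, the plate mean ratio plus 5 SD, cut at about 210% in these data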;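 further: unstained yeast with no Nile Red so the signal is compound autofluorescence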
# CaMdr1 efflux inh = inhibitors of Candida albicans Mdr1 efflux pump; shares compounds with Efflux pump inh; S. cerevisiae AD/CaMDR1, Nile Red efflux, flow cytometry; inhibition, % at 10 µM; hit rate 1% among 1,700; AID 588518; in the data active means inhibition above about 26%;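 further: 0% = DMSO vehicle and 100% = reference inhibitor; higher means more Nile Red retained so more efflux inhibition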
# Cdr2 pump inh = inhibitors of Candida albicans Cdr2 efflux pump; shares compounds with Efflux pump inh; S. cerevisiae AD/CaCDR2, Nile Red retention, flow cytometry; Nile Red retention ratio vs DMSO, % at 10 µM; hit rate 4% among 1,700; AID 588520; in the data active means Nile Red retention ratio vs DMSO above about 190%;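 further: higher ratio means more blocking of Cdr2 efflux of the dye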
# Cdr1 pump inh = Candida Cdr1 efflux pump inhibition; S. cerevisiae AD/CaCDR1, Nile Red efflux, flow cytometry; hit rate 1% among 1,700; shares compounds with Efflux pump inh; inhibition, % at 10 µM;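 active means inhibition above the screen-wide mean plus twice its standard deviation, cut at about 32% in these data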
# * = called active by the depositor; ? = inconclusive; . = not tested or not shown; + = active, no number. A selection: hits, their analogues and other compounds. The true share with any hit is near 0.54%.
SMILES,PvdQ acylase,ERp5 block,Efflux pump inh,Rtt109 Vps75,PDI inh,Cmpd fluor yeast,CaMdr1 efflux inh,Cdr2 pump inh,Cdr1 pump inh
O=C(C[C@@H]1C[C@H]2c3cc(NC(=O)Nc4ccccc4F)ccc3O[C@H]2[C@H](CO)O1)NCc1cc(F)ccc1F,.,3,.,.,.,.,.,.,.
COc1ccc(S(=O)(=O)N(C)C[C@H]2OCCCC[C@@H](C)Oc3ccc(NS(=O)(=O)c4ccccc4)cc3C(=O)N([C@@H](C)CO)C[C@H]2C)cc1,.,0,.,.,.,.,.,.,.
CC(C)c1ccc(S(=O)(=O)Nc2ccc(O)c(Sc3ncn[nH]3)c2)cc1,-32,1,-1,0,-2,111,0,116,0
O=C(NCCCN1CCOCC1)Nc1ccc(Cc2ccc(NC(=O)NCCCN3CCOCC3)cc2)cc1,-11,4,6.8*,6,7,97,0,102,0
O=C(O)c1nccnc1C(=O)N1CCN(c2ccccc2)CC1,18,4,1.9*,5,-1,107,0,99,2
COc1ccc(CN(C)C[C@H]2OCCCC[C@H](C)Oc3ccc(NC(=O)NC4CCCCC4)cc3C(=O)N([C@H](C)CO)C[C@@H]2C)cc1,.,1,.,.,.,.,.,.,.
C=CCNC(=O)NC(=O)COC(=O)/C(C#N)=C/c1cc(C)n(CC(C)C)c1C,-1,.,2.4*,-5,4,100,0,102,0
O=C(O)c1ccc(CSc2nnc(-c3ccc(Cl)cc3)o2)cc1,-10,-1,0,-8,-6,.,.,.,.
CCn1ncc(Br)c1C(=O)Nc1cc(C)cc(C)c1,-15,.,6.5*,-18,-3,108,0,106,0
CCN(CC(=O)Nc1ccc(NC(C)=O)cc1)CC(=O)Nc1ccccc1C(=O)c1ccccc1,7,-1,0.7*,6,6,114,0,112,0
Nc1nc2c(F)cccc2s1,-7,.,2.2*,-36,13,99,0,105,0
O=c1c2c(O)cc(O)cc2oc2c(O)ccc(O[C@H]3O[C@@H](CO)[C@H](O)[C@@H](O)[C@@H]3O)c12,-4,0,0,-3,2,.,.,.,.
CCCOC(=O)c1cccc(NC(=O)COc2ccc([N+](=O)[O-])cc2)c1,-8,6,2.1*,-1,7,102,0,104,0
COc1ccc2c(c1)CC/C(=C/c1ccco1)C2=O,23,2,20*,6,-9,103,0,97,0
C#Cc1ccc([C@H]2C=C(C(=O)NC3CC3)O[C@@H](OCc3ccc(CO)cc3)C2)cc1,.,2,.,.,.,.,.,.,.
CCC1=C(OC(=O)N(CC)CC)N2C(=O)OC(=NCCc3c[nH]c4ccccc34)[C@]2(Cc2ccccc2)[C@H]2C1=CC[C@H]1C(=O)N(CC)C(=O)[C@H]12,-8,-7,39*,15,2,106,0,91,0
COc1cccc(-c2ccc([C@@H]3[C@H]4CN(C(=O)C5CC5)CC(=O)N4[C@H]3CO)cc2)c1,.,-3,.,.,.,.,.,.,.
O=C(C[C@@H]1C=C[C@@H](NC(=O)C2CCOCC2)[C@@H](CO)O1)Nc1nccs1,.,0,.,.,.,.,.,.,.
O=C(NN1C(=O)/C(=C/C=C/c2ccccc2)SC1=S)c1ccncc1,-2,?,0,-1,6,.,.,.,.
COc1ccc([C@H]2CC(=O)C=C(c3ccnc4ccc(Cl)cc34)C2)cc1,6,-6,67*,-2,14,105,0,102,0
O=C(N[C@H]1CC[C@@H](CCNC(=O)C2CCOCC2)O[C@H]1CO)c1ccccn1,.,-2,.,.,.,.,.,.,.
CC(NC(=O)/C=C/c1ccco1)c1nc2ccccc2n1Cc1c(Cl)cccc1Cl (stereo not given),-2,7,11*,-1,5,99,0,95,0
Cn1c(SCC(=O)N/N=C/c2ccc([N+](=O)[O-])s2)nnc1-c1ccc(Cl)cc1,-16,.,16*,-7,0,111,0,127,0
C[C@H]1CN([C@@H](C)CO)C(=O)c2cc(Br)cnc2O[C@H]1CN(C)C(=O)C1CCOCC1,.,-5,.,.,.,.,.,.,.
Cc1sc2ncnc(SCC(=O)NC(C)C(C)C)c2c1C (stereo not given),2,2,0.8*,20,0,109,0,112,0
COc1cc(/C=C2\SC(=S)N(CC(=O)NC3=NCCS3)C2=O)cc(OC)c1OC,-4,2,0,-2,-9,.,.,.,.
